Test results: PubChem BioAssay (NCATS)
Results filed as inconclusive are left out. The source made the active and inactive calls. Calls follow the shape of the dose curve; as a rule, active = well fitted inhibition curve with a large enough effect; inconclusive = small, poorly fitted or top-dose-only effect; inactive = flat fitted curve, though single readings scatter.

Experiments:
Assay in all cases: qHTS profiling for inhibitors of Plasmodium falciparum proliferation (AID 504749); also: nearly all actives have a fitted effect of over 60% in size
Settings in all cases: P. falciparum in erythrocytes, SYBR Green DNA, 72 h; series mostly up to 28.7 µM
CP268 = tested on: CP268
Procedure, shortened: (§1)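 Parasite proliferation within erythrocytes, 72 h exposure. Endpoint: SYBR Green I fluorescence after overnight lysis at room temperature. Controls: 0.29 uM artemisinin, DMSO.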

CP269 = tested on: CP269
Procedure, shortened: as §1

CP286 = tested on: CP286
Procedure, shortened: as §1

CP291 = tested on: CP291
Procedure, shortened: as §1

CP297 = tested on: CP297
Procedure, shortened: as §1

CP305 = tested on: CP305
Procedure, shortened: as §1

CP315 = tested on: CP315
Procedure, shortened: as §1

CP325 = tested on: CP325
Procedure, shortened: as §1

CP329 = tested on: CP329
Procedure, shortened: as §1

CP335 = tested on: CP335
Procedure, shortened: as §1

DFO2036 = tested on: DFO2036
Procedure, shortened: as §1

DIV14 = tested on: DIV14
Procedure, shortened: as §1

DIV17 = tested on: DIV17
Procedure, shortened: as §1

DIV30 = tested on: DIV30
Procedure, shortened: as §1

Dd2 = tested on: Dd2
Procedure, shortened: as §1

ECU = tested on: ECU
Procedure, shortened: as §1

FAB9 = tested on: FAB9
Procedure, shortened: as §1

GB4 = tested on: GB4
Procedure, shortened: as §1

HB3 = tested on: HB3
Procedure, shortened: as §1

ICS = tested on: ICS
Procedure, shortened: as §1

Measured: outcome

CCc1cccc2c3c([nH]c12)[C@@](CC)(CC(=O)O)OCC3
inactive: all assays above

CCOC(=O)C(CCc1ccccc1)NC(C)C(=O)N1Cc2ccccc2CC1C(=O)O (stereo not given)
inactive: all assays above
